The record followed here is paper PMC5349851, “Combinatorial bZIP dimers display complex DNA-binding specificity landscapes”.

Targets include JUNB;JUN (Homo sapiens;Homo sapiens, UniProt P17275;P05412 259-332;243-316, |); FOSL1;CEBPA (Homo sapiens;Homo sapiens, UniProt P15407;P49715 96-169;273-345, |); FOSL1;JUN (Homo sapiens;Homo sapiens, UniProt P15407;P05412 96-169;243-316, |); FOS;ATF3 (Homo sapiens;Homo sapiens, UniProt P01100;P18847 128-201;77-150, |); FOS;ATF4 (Homo sapiens;Homo sapiens, UniProt P01100;P18848 128-201;269-346, |); JUNB;ATF4 (Homo sapiens;Homo sapiens, UniProt P17275;P18848 259-332;269-346, |); FOS;BATF3 (Homo sapiens;Homo sapiens, UniProt P01100;Q9NR55 128-201;26-99, |); BATF;CEBPA (Homo sapiens;Homo sapiens, UniProt Q16520;P49715 17-90;273-345, |).

Assay in all cases: SELEX-seq (CSI, HT-SELEX, round 3); SELEX-seq: 1x PBS (10 mM phosphate, 137 mM NaCl, 2.7 mM KCl) pH 7.6, 2.5 mM DTT, 50 ng/ul poly dI-dC, 0.1% BSA, 50 nM biotinylated bZIP (1:3 with partner for heterodimers), 100 nM library, room temperature, 1 h, 3 rounds; high values mean tight binding
Holding throughout (conditions): protein: recombinant;recombinant; copies: 1;1; dsDNA, one strand shown

The next experiment addresses T1, ATF2;ATF2 (Homo sapiens;Homo sapiens, UniProt P15336;P15336 343-417;343-417, |).
T1 sequence 1: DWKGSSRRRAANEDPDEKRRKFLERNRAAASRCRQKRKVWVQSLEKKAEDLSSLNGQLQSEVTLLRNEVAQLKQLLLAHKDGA
T1 sequence 2: T1 sequence 1

Another experiment addresses T2, JUNB;ATF3 (Homo sapiens;Homo sapiens, UniProt P17275;P18847 259-332;77-150, |).
T2 sequence 1: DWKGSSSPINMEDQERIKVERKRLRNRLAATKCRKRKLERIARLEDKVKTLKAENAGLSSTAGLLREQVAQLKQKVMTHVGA
T2 sequence 2: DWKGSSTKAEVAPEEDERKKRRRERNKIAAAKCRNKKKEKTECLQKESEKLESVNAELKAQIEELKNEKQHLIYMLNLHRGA

The target in the next experiment is T3, JUNB;CEBPG (Homo sapiens;Homo sapiens, UniProt P17275;P53567 259-332;52-130, |).
T3 sequence 1: T2 sequence 1
T3 sequence 2: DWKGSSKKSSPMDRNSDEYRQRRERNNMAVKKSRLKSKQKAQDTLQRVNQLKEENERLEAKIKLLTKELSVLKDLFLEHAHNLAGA

The target of a further experiment is T4, JUNB;BATF3 (Homo sapiens;Homo sapiens, UniProt P17275;Q9NR55 259-332;26-99, |).
T4 sequence 1: T2 sequence 1
T4 sequence 2: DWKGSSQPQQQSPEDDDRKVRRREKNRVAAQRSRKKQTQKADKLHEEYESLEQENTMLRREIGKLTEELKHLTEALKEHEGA

Another experiment deals with T5, JUNB;DBP (Homo sapiens;Homo sapiens, UniProt P17275;Q10586 259-332;246-324, |).
T5 sequence 1: T2 sequence 1
T5 sequence 2: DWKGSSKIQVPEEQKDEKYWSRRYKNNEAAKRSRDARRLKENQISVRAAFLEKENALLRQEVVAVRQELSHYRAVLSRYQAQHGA

The target in the next experiment is T6, BATF;ATF3 (Homo sapiens;Homo sapiens, UniProt Q16520;P18847 17-90;77-150, |).
T6 sequence 1: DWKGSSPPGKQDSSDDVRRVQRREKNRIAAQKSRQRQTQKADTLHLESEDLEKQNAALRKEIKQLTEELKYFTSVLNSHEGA
T6 sequence 2: T2 sequence 2

Another experiment deals with T7, FOSL1;ATF3 (Homo sapiens;Homo sapiens, UniProt P15407;P18847 96-169;77-150, |).
T7 sequence 1: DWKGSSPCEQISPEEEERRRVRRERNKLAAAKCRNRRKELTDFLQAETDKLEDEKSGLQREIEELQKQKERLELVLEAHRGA
T7 sequence 2: T2 sequence 2

The target in another experiment is T8, BATF3;BATF3 (Homo sapiens;Homo sapiens, UniProt Q9NR55;Q9NR55 26-99;26-99, |).
T8 sequence 1: T4 sequence 2
T8 sequence 2: T4 sequence 2

Another experiment has as its target T9, JUNB;ATF2 (Homo sapiens;Homo sapiens, UniProt P17275;P15336 259-332;343-417, |).
T9 sequence 1: T2 sequence 1
T9 sequence 2: T1 sequence 1

Another experiment addresses T10, FOSL1;BATF3 (Homo sapiens;Homo sapiens, UniProt P15407;Q9NR55 96-169;26-99, |).
T10 sequence 1: T7 sequence 1
T10 sequence 2: T4 sequence 2

The target in another experiment is T11, XBP1;XBP1 (Homo sapiens;Homo sapiens, UniProt P17861;P17861 61-138;61-138, |).
T11 sequence 1: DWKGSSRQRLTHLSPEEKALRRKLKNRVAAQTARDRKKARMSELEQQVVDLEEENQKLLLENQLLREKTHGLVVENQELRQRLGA
T11 sequence 2: T11 sequence 1

In another experiment the target is T12, DBP;DBP (Homo sapiens;Homo sapiens, UniProt Q10586;Q10586 246-324;246-324, |).
T12 sequence 1: T5 sequence 2
T12 sequence 2: T5 sequence 2

Sequence of BATF;CEBPA (P49715 other isoform, or with tags, fused parts or gaps |): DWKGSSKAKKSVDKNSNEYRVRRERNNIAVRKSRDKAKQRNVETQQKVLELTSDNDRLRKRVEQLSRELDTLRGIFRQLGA
Sequence of JUNB;JUN (P05412 other isoform, or with tags, fused parts or gaps |): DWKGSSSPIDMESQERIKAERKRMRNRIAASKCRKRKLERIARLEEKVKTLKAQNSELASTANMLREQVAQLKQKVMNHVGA
Sequence of FOS;ATF3 (P01100 other isoform, or with tags, fused parts or gaps |, chain 1 of 2, one chain of several): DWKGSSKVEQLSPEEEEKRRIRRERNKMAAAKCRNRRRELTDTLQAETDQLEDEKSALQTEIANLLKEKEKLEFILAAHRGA
Sequence of FOS;BATF3 (P01100 other isoform, or with tags, fused parts or gaps |): as the sequence (P01100 other isoform, or with tags, fused parts or gaps |, chain 1 of 2, one chain of several) above
Sequence of FOS;ATF4 (P01100 other isoform, or with tags, fused parts or gaps |, chain 1 of 2): as the sequence (P01100 other isoform, or with tags, fused parts or gaps |, chain 1 of 2, one chain of several) above
Sequence of FOS;ATF4 (P18848 other isoform, or with tags, fused parts or gaps |, chain 2 of 2): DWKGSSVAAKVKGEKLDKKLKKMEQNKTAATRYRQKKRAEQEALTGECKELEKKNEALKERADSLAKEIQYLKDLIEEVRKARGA
Sequence of JUNB;ATF4 (P18848 other isoform, or with tags, fused parts or gaps |): as the sequence (P18848 other isoform, or with tags, fused parts or gaps |, chain 2 of 2) above

In the case of ATGACGGAAT, the binding signal with ATF2;ATF2 is 0.0134 relative CSI intensity (max = 1); with JUNB;ATF3, 0.00128 relative CSI intensity (max = 1); with JUNB;CEBPG, 0.00175 relative CSI intensity (max = 1); in the experiment with JUNB;JUN, 0.0196 relative CSI intensity (max = 1); in the experiment with JUNB;BATF3, 0.00175 relative CSI intensity (max = 1); with JUNB;DBP, 0.0141 relative CSI intensity (max = 1). The binding signal in the experiment with BATF;ATF3 is 0.019 relative CSI intensity (max = 1); in the experiment with FOSL1;ATF3 it was 0.0493 relative CSI intensity (max = 1); with FOSL1;CEBPA it was 0.00381 relative CSI intensity (max = 1); in the experiment with FOSL1;JUN it was 0.00225 relative CSI intensity (max = 1); with FOS;ATF3 it was 0.0362 relative CSI intensity (max = 1); in the experiment with FOS;ATF4, 0.00272 relative CSI intensity (max = 1).
With CCTGACGTCA, the binding signal in the experiment with BATF3;BATF3 is 0.0069 relative CSI intensity (max = 1); with ATF2;ATF2 it was 0.144 relative CSI intensity (max = 1); in the experiment with JUNB;ATF3, 0.031 relative CSI intensity (max = 1); with JUNB;CEBPG, 0.00362 relative CSI intensity (max = 1); with JUNB;JUN, 0.0172 relative CSI intensity (max = 1); with JUNB;ATF4, 0.0113 relative CSI intensity (max = 1). Besides, the binding signal is 0.0239 relative CSI intensity (max = 1) in the experiment with JUNB;BATF3; 0.0143 relative CSI intensity (max = 1) in the experiment with JUNB;ATF2; 0.0067 relative CSI intensity (max = 1) with JUNB;DBP; 0.0203 relative CSI intensity (max = 1) with BATF;ATF3; 0.0517 relative CSI intensity (max = 1) in the experiment with FOSL1;ATF3; 0.00677 relative CSI intensity (max = 1) in the experiment with FOSL1;CEBPA. In addition, the binding signal was 0.00953 relative CSI intensity (max = 1) in the experiment with FOSL1;JUN; 0.0211 relative CSI intensity (max = 1) in the experiment with FOSL1;BATF3; 0.0295 relative CSI intensity (max = 1) with FOS;ATF3; 0.0251 relative CSI intensity (max = 1) with FOS;ATF4; 0.0279 relative CSI intensity (max = 1) in the experiment with FOS;BATF3.
As for ATGACGCAAT, the binding signal was 0.00125 relative CSI intensity (max = 1) with BATF3;BATF3; 0.0881 relative CSI intensity (max = 1) with ATF2;ATF2; 0.00105 relative CSI intensity (max = 1) in the experiment with XBP1;XBP1; 0.0702 relative CSI intensity (max = 1) with DBP;DBP; 0.0139 relative CSI intensity (max = 1) with JUNB;ATF3; 0.308 relative CSI intensity (max = 1) with JUNB;CEBPG. In addition, the binding signal in the experiment with JUNB;JUN was 0.0103 relative CSI intensity (max = 1); in the experiment with JUNB;ATF4, 0.0028 relative CSI intensity (max = 1); in the experiment with JUNB;BATF3 it was 0.026 relative CSI intensity (max = 1); with JUNB;ATF2, 0.00356 relative CSI intensity (max = 1); in the experiment with JUNB;DBP, 0.162 relative CSI intensity (max = 1); in the experiment with BATF;ATF3, 0.0223 relative CSI intensity (max = 1). For the same sequence, the binding signal with BATF;CEBPA was 0.00768 relative CSI intensity (max = 1); in the experiment with FOSL1;ATF3, 0.0466 relative CSI intensity (max = 1); with FOSL1;CEBPA, 0.765 relative CSI intensity (max = 1); with FOSL1;JUN it was 0.0151 relative CSI intensity (max = 1); in the experiment with FOS;ATF3, 0.0598 relative CSI intensity (max = 1); in the experiment with FOS;ATF4, 0.0149 relative CSI intensity (max = 1). Also, in the experiment with FOS;BATF3, the binding signal was 0.00954 relative CSI intensity (max = 1).
In the case of ATGATGCAAT, the binding signal with ATF2;ATF2 is 0.00515 relative CSI intensity (max = 1); in the experiment with DBP;DBP, 0.00594 relative CSI intensity (max = 1); with JUNB;CEBPG, 0.252 relative CSI intensity (max = 1); in the experiment with JUNB;JUN, 0.0548 relative CSI intensity (max = 1); in the experiment with JUNB;BATF3 it was 0.00368 relative CSI intensity (max = 1); with JUNB;DBP, 0.0471 relative CSI intensity (max = 1). Besides, the binding signal with BATF;CEBPA is 0.0115 relative CSI intensity (max = 1); in the experiment with FOSL1;ATF3, 0.00412 relative CSI intensity (max = 1); in the experiment with FOSL1;CEBPA, 0.368 relative CSI intensity (max = 1); in the experiment with FOSL1;JUN, 0.00257 relative CSI intensity (max = 1); in the experiment with FOSL1;BATF3, 0.00287 relative CSI intensity (max = 1); with FOS;ATF3 it was 0.0114 relative CSI intensity (max = 1). In the experiment with FOS;ATF4, the binding signal was 0.00384 relative CSI intensity (max = 1).
For ATGACGTCAT, the binding signal with BATF3;BATF3 is 0.904 relative CSI intensity (max = 1); with ATF2;ATF2 it was 1 relative CSI intensity (max = 1); in the experiment with XBP1;XBP1, 0.222 relative CSI intensity (max = 1); in the experiment with DBP;DBP, 0.0564 relative CSI intensity (max = 1); in the experiment with JUNB;ATF3, 1 relative CSI intensity (max = 1); with JUNB;CEBPG, 0.0649 relative CSI intensity (max = 1). In addition, the binding signal is 0.769 relative CSI intensity (max = 1) with JUNB;JUN; 1 relative CSI intensity (max = 1) with JUNB;ATF4; 1 relative CSI intensity (max = 1) with JUNB;BATF3; 1 relative CSI intensity (max = 1) with JUNB;ATF2; 1 relative CSI intensity (max = 1) with JUNB;DBP; 0.113 relative CSI intensity (max = 1) with BATF;ATF3. Moreover, the binding signal in the experiment with BATF;CEBPA is 0.00178 relative CSI intensity (max = 1); with FOSL1;ATF3 it was 0.156 relative CSI intensity (max = 1); in the experiment with FOSL1;CEBPA, 0.261 relative CSI intensity (max = 1); with FOSL1;JUN, 0.478 relative CSI intensity (max = 1); in the experiment with FOSL1;BATF3, 0.282 relative CSI intensity (max = 1); in the experiment with FOS;ATF3, 0.117 relative CSI intensity (max = 1). Moreover, the binding signal with FOS;ATF4 and with FOS;BATF3 was 1 relative CSI intensity (max = 1) in each case.
On to ATGACGTAAT, for which the binding signal in the experiment with BATF3;BATF3 was 0.0127 relative CSI intensity (max = 1); with ATF2;ATF2 it was 0.289 relative CSI intensity (max = 1); with XBP1;XBP1, 0.00422 relative CSI intensity (max = 1); with DBP;DBP, 0.487 relative CSI intensity (max = 1); with JUNB;ATF3, 0.166 relative CSI intensity (max = 1); with JUNB;CEBPG it was 0.17 relative CSI intensity (max = 1). The binding signal with JUNB;JUN is 0.0997 relative CSI intensity (max = 1); with JUNB;ATF4 it was 0.0439 relative CSI intensity (max = 1); with JUNB;BATF3 it was 0.0919 relative CSI intensity (max = 1); with JUNB;ATF2, 0.151 relative CSI intensity (max = 1); with JUNB;DBP, 0.727 relative CSI intensity (max = 1); in the experiment with BATF;ATF3, 0.0836 relative CSI intensity (max = 1). Moreover, the binding signal with BATF;CEBPA was 0.00231 relative CSI intensity (max = 1); in the experiment with FOSL1;ATF3, 0.0529 relative CSI intensity (max = 1); with FOSL1;CEBPA, 0.208 relative CSI intensity (max = 1); in the experiment with FOSL1;JUN, 0.0392 relative CSI intensity (max = 1); with FOSL1;BATF3 it was 0.0576 relative CSI intensity (max = 1); with FOS;ATF3, 0.0389 relative CSI intensity (max = 1). Further, the binding signal is 0.0605 relative CSI intensity (max = 1) with FOS;ATF4 and 0.0787 relative CSI intensity (max = 1) in the experiment with FOS;BATF3.
